The list is not random: actives were taken first. Their share in the collection is about 14%.
4-MU autofl = compound fluoresces in the 4-MU spectral region; compound autofluorescence, 340/450 nm, 4-MU equivalents; active compounds read high; max dye-equivalent concentration, M; 59,000 tested, 11% active; AID 589; in the data active means max dye-equivalent concentration above about 10 nM; inconclusive means mostly about 1.1 nM to 9.6 nM
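Compounds in 100 mM Tris, pH 8.0, sat 15 min at room temperature before fluorescence was read at 340 nm excitation/450 nm emission; a per-plate six-point 4-MU standard curve converted signals to dye-equivalent concentration at each compound concentration.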
CRE Fsk mod = alters forskolin-stimulated CRE reporter signaling in CHO cells; CHO CRE-bla reporter (cAMP response element driving beta-lactamase), forskolin EC10, beta-lactamase ratio; Potency, µM (top dose mostly 38.2 µM), without a hit: top-dose activity change, negative = inhibition, most hits filed as activators; 71,000 tested, 2.5% active; AID 662; active means well fitted activation curve with a large enough effect in the signal ratio, with a control signal flat, not every such curve was filed as active; inconclusive means small, poorly fitted or top-dose-only effect, or effect the other way, or a change in a side signal; the % refers to the signal ratio; further: potency means the concentration at half of the fitted maximal effect; % of control where 0% means no effect
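Using CellSensor CRE-bla CHO cells in Opti-MEM with 0.5% dialyzed FBS, compounds were titrated with EC10 NKH 477 for 3 h at 37 °C. CCF4 ratio (460/530 nm) gave %Activity; AC50 derived.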
AID923 = qHTS Assay for Allosteric/Competitive Inhibitors of Caspase-1: Spectroscopic Profiling in AFC Spectral Region. Potency, µM (highest dose often 57.5 µM), without a hit: at the highest dose fluorescence increase, most hits filed as activators. 75,000 tested, 1.1% active. AID 923, 2007. compound fluorescence, AFC spectral region (405/520 nm); further: potency means the concentration at half of the fitted maximal effect; 0% is about no effect
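Titrations up to 57 uM read every 20 sec for 3 min (405/520 nm) with 50 nM caspase 1 and 5 uM Ac-WEHD-AFC, pH 7.5 HEPES buffer. Fluorescence-vs-time intercept gave baseline, scaled against on-plate AFC standard.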
HSD17B inhib = HSD17B dehydrogenase inhibition. recombinant HSD17B10, NADH fluorescence kinetic. 75,000 tested, 7.6% active. Potency, µM (top dose mostly 57.1 µM), for the others: at the highest dose activity change, negative = inhibition, most hits filed as inhibitors;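 further: the protocol describes HADH2 (HSD17B10) and not the HSD17B4 of the title; potency means the concentration at half of the fitted maximal effect; on the % scale 0 is the no-effect control and ±100 the full control effect; nearly all actives have a fitted effect of over 70% in size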
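Activity followed as NADH fluorescence increase (ex 360, em 450 nm) every 30 seconds for 4 min, using final 90 uM beta-hydroxybutyryl CoA and 1 mM NAD+. Recombinant His-tagged enzyme, 20 nM, pH 9.0 Tris buffer, 15 min compound preincubation.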
A350 autofl = compounds fluorescent in Alexa 350 spectral region | Compound autofluorescence, 340/450 nm, Alexa 350 dye-equivalents; active compounds read high | max dye-equivalent concentration, M | 59,000 tested, 11% active | AID 590; in the data active means max dye-equivalent concentration above about 10 nM; inconclusive means mostly about 1.1 nM to 9.6 nM
HADH2 inh = HADH2 (human) dehydrogenase inhibition. AID 886. recombinant HADH2, NADH fluorescence, beta-hydroxybutyryl-CoA. Potency, µM (titrated, usually from 57.1 µM), for inactives: top-dose activity change, negative = inhibition, actives largely listed as inhibitors. Q99714. 73,000 tested, 3.4% active; further: potency means the concentration at half of the fitted maximal effect; on the % scale 0 is the no-effect control and ±100 the full control effect; nearly all actives have a fitted effect of over 60% in size
Target sequence (Q99714 whole entry, looked up, one chain of several): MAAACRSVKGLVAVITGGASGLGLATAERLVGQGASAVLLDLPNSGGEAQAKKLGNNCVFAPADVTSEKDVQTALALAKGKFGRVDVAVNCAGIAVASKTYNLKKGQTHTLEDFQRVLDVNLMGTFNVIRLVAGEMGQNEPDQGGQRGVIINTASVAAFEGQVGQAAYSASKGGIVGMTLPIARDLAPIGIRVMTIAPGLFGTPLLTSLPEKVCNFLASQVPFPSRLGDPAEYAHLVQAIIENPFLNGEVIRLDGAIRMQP
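NADH fluorescence (ex 360/em 450 nm) read every 30 s for 4 min; activity taken as last-minus-first time point difference. Enzyme 20 nM, NAD+ 1 mM, beta-hydroxybutyryl-CoA 90 uM, pH 9.0 Tris buffer.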
* hit, by the source's call; i = inactive; ? = inconclusive; / = not tested or not shown; [ ] = dose if it differs, or a comment. Unless noted, the call rests on the fitted dose curve; in most records, active means well fitted curve in the direction sought with a large enough effect; inconclusive means small, poorly fitted or top-dose-only effect, or another doubt; inactive means no such curve, though single readings can be large; an effect the other way counts as inactive or inconclusive.

SMILES | 4-MU autofl | CRE Fsk mod | AID923 | HSD17B inhib | A350 autofl | HADH2 inh
CN1c2cccc3cccc(c23)N(C)C1(C)C | 1.97e-07M* | -0.6% | 2.0% | 31.6µM* | 1.81e-07M* | 25.1µM*
O=C(CCCOc1ccc(Cl)cc1Cl)NCCCO | 3.12e-08M* | -3.6% | -1.9% | -11.5% | 4.23e-08M* | 9.9%
COc1cc2[nH]c(=O)n(CCC(=O)NC3CCCC3)c(=O)c2cc1OC | ? | 11.1% | -1.0% | 25.1µM* | ? | -2.6%
O=C(O)CC[C@@H](C(=O)O)N1C(=O)[C@@H]2[C@@H]3CC[C@H](C3)[C@@H]2C1=O | i | 5.7%[7.6 µM] | -1.5%[11.5 µM] | 10.6%[11.4 µM] | i | -4.4%[11.4 µM]
O=c1/c(=C/c2ccccn2)sc2nc3ccccc3n12 | / | ? | 5.9% | -1.6% | / | -0.6%[11.4 µM]
CCCn1c(-c2ccc(F)cc2)nc2c(NCC(C)(C)CN(C)C)nc(C)nc21 | / | 10.5% | 6.0% | 25.1µM* | / | ?
Cc1ccc(C)c2[nH]c(=O)c(CN(Cc3ccc4c(c3)OCO4)Cc3nnnn3Cc3ccco3)cc12 | ? | -1.1% | 11.4% | 25.1µM* | ? | -10.6%
Cn1c(C(=O)NCC2CCCO2)cc2c(=O)n(C)c3ccccc3c21 (centres undefined) | / | ? | -2.2% | 25.1µM* | / | 11.7%
Cc1nc2c(c(C)nn2-c2ccccc2)c(C)c1Cl | / | 18.0% | 0.7% | 31.6µM* | / | 9.1%
COCCNC(=O)c1cc2c(-c3ccccc3F)nn(C)c2s1 | i | ? | -0.4% | 31.6µM* | i | ?
CC(=O)Nc1cccc2c1C(=O)NC2=O | 3.03e-07M* | ? | -0.9% | 31.6µM* | 4.37e-07M* | -9.8%
CS(=O)(=O)Nc1cccc(-c2cncnc2Nc2ccc(F)cc2)c1 | i | -2.3% | 0.3% | ? | i | ?
ClC1=C(Cl)C(Cl)(Cl)C(Cl)=C1Cl | / | -11.7% | 1.0% | 8.7% | / | -6.8%
O=C(O)c1ccc2c(c1C(=O)O)C(=O)OC2(c1ccc(O)cc1)c1ccc(O)cc1 | i | 14.8%[7.6 µM] | -2.5%[11.5 µM] | 4.3%[11.4 µM] | i | -1.4%[11.4 µM]
Cn1c(C(=O)NCC2CCCO2)cc2c(=O)[nH]c3ccccc3c21 (centres undefined) | i | ? | -1.1% | 20µM* | i | -14.0%
COC(=O)[C@H](C)NC(=O)C/C=C\[C@@H](C)[C@H]1C=C[C@H](O)[C@@H](CO)O1 | / | / | -5.6%[11.5 µM] | 0.0%[11.4 µM] | / | -0.8%[11.4 µM]
C[C@@]1(CO)[C@H](O)CC[C@]2(C)[C@@H]1CC[C@H]1C[C@H]3C[C@]12CC[C@]3(O)COC(=O)CN | i | -5.6%[7.6 µM] | -1.7%[11.5 µM] | 5.4%[11.4 µM] | i | 9.2%[11.4 µM]
CC(=O)NCCNc1nc(-c2cccnc2)nc2ccccc12 | i | 7.94µM* | 3.5% | 8.3% | i | 2.7%
Cc1ccc(S(=O)(=O)OCC2CN3C(CCC(C)C3c3ccc(Br)cc3)C(=O)O2)cc1 (centres undefined) | / | / | 0.1%[11.5 µM] | 2.0%[11.4 µM] | / | 9.2%[11.4 µM]
NC(CSS(=O)(=O)O)=N[C@@H]1C[C@H]2CC[C@@H]1C2 | i | 1.8%[7.6 µM] | 4.5%[11.5 µM] | -4.8%[11.4 µM] | i | ?
Cc1cccn2cc(-c3ccc(F)cc3)nc12 | / | 1.0% | 2.8% | 31.6µM* | / | ?
NC1=C2NC=N[C@@H]2N(C/C=C\c2ccccc2)C=N1 | i | 12.8%[7.6 µM] | -0.8%[11.5 µM] | 2.5%[11.4 µM] | i | 2.6%[11.4 µM]
O=C(OCCOCCO)c1ccccc1Nc1cccc(C(F)(F)F)c1 | 3.75e-08M* | 4.4%[17.1 µM] | -0.3%[25.7 µM] | -12.5%[25.6 µM] | 3.13e-08M* | -2.9%[25.6 µM]
Cc1ccc(S(=O)(=O)NCCC(=O)N2CCN(Cc3ccccc3)CC2)cc1 | i | 8.9% | -1.7% | 11.5% | i | 3.3%
COc1ccc(OC)c2c1CCC2=O | 1.6e-07M* | / | / | / | 1.83e-07M* | /
SMILES | 4-MU autofl | CRE Fsk mod | AID923 | HSD17B inhib | A350 autofl | HADH2 inh
CC(N)CCCC(C)(C)O (centres undefined) | / | / | 1.2% | -4.5% | / | /
Nc1c2c(nc3ccn(Cc4ccccc4)c(=O)c13)CCC2 | 1.36e-08M* | ? | -0.7% | 25.1µM* | ? | -10.3%
c1coc(-c2nnc(SCc3cn4ccccc4n3)o2)c1 | i | 10µM* | -1.3% | -6.2% | i | 4.2%
Nc1ccccc1C(=O)C[C@@H](N)C(=O)O | i | ? | / | / | i | -10.2%
Cc1ccc(C)c2[nH]c(=O)c(CN(CCCN(C)C)C(=O)NCc3ccccc3)cc12 | ? | ? | 0.9% | ? | 1.18e-08M* | 3.4%
COc1ccccc1CC(=O)Nc1ccc(O)cc1C(=O)O | ? | -0.6% | 0.7% | 31.6µM* | ? | ?
CC(C)c1nc2oc3c(NCc4cccnc4)ncnc3c2c2c1CCC2 | i | ? | -2.6% | 12.6µM* | i | 25.1µM*
CO[C@@H]1COC(=O)[C@H]2CCCN2C(=O)[C@@H](C)COC(=O)C/C=C\[C@H]1C | / | / | -1.4%[11.5 µM] | 2.9%[11.4 µM] | / | 7.8%[11.4 µM]
CCOc1cc(N2CCOCC2)c(OCC)cc1NC1=NCCCCC1 | i | 4.3% | -1.0% | -14.2% | i | -12.5%
COc1cc(C(=O)Nc2nc(-c3cccs3)cs2)cc(OC)c1OC | ? | ? | 1.4% | 31.6µM* | ? | ?
Cc1ccccc1-n1c(SCc2cc(=O)n3ccccc3n2)nc2[nH]ncc2c1=O | ? | 2µM* | 3.1% | 25.1µM* | ? | -15.0%
O=c1c2c(nc3nc(SCc4ccccc4)[nH]n13)CCC2 | i | -11.8% | 0.1% | 3.5% | ? | 0.7%
Cc1ccc(CNC(=O)c2cc3c(-c4ccc(Cl)cc4)nn(C)c3s2)o1 | / | ? | 1.7% | ? | / | ?
CCOc1ccc(-c2nnc3ccc(SCC(=O)NCc4ccco4)nn23)cc1 | 2.5e-08M* | 6.8% | 7.2% | ? | 2.54e-08M* | ?
CCc1c2c(nc3cccc(SC)c13)COC2 | / | ? | 17.5% | 25.1µM* | / | ?
CSC(N)=NCCC[C@@H](N)C(=O)O | ? | 0.7% | -2.8% | 2.7% | ? | 12.2%
CCOC(=O)C1CCN(C(=O)c2cccnc2)CC1 | i | 1.0% | 0.1% | 1.8% | i | 16.5%
CCCn1c(-c2ccc(F)cc2)nc2c(NCCCN(CCO)CCO)nc(C)nc21 | / | 14.0% | 0.1% | 25.1µM* | / | 28.5%
Cc1nc2ccccc2n1CC(O)Cn1c(C(F)(F)F)nc2ccccc21 (centres undefined) | i | -2.5% | 1.5% | 5.5% | i | 5.8%
CC(C)CN(CC(C)C)S(=O)(=O)N1CCC(C(=O)NCc2cccs2)CC1 | i | ? | -0.5% | -6.4% | i | 1.3%
